Screening results from PubChem BioAssay.
CYP2C19 activ = human CYP2C19 activators, primary screen, biochemical, luminescence; Cytochrome P450 2C19 (Homo sapiens), P33261; recombinant CYP2C19, luciferin-H EGE luminescence; active compounds read high; 0 = fully inhibited enzyme, 1 = untreated enzyme; activation factor at 5 µM; 96,000 tested, under 10 active; AID 1025, 2008;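 active = activation factor of at least 2 at 5 µM in the primary screen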;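 also: 0 = wells with 2.5 mM tranylcypromine and 1 = vehicle-only wells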
CYP2C9 activ = human CYP2C9 activators, primary screen, biochemical, luminescence | Cytochrome P450 2C9 (Homo sapiens), P11712 | recombinant CYP2C9, luciferin-H conversion; active compounds read high; factor 1 = untreated enzyme, 0 = blocked | activation factor at 5 µM | 1.4% of 96,000 active | AID 1024, 2008;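 active = activation factor of 2 or more for CYP2C9 at a 5 µM dose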;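 also: 0 = sulfaphenazole-blocked wells and 1 = vehicle-only wells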
CYP2C19 inhib = blockers of cytochrome P450 2C19 activity – biochemical, luminescence, ADME assay, primary screen; P33261; CYP2C19 Supersomes, luciferin-H EGE luminescence, 30 min; inhibition, % at 5 µM; 21% of 96,000 active; AID 778, 2007;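 active = CYP2C19 inhibition above a set limit at 5 µM in the primary screen, cut at about 50% in these data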;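 also: plate controls were negative control wells for no effect and 2.5 mM tranylcypromine positive control for full effect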
CYP2C9 inh = blockers of cytochrome P450 2C9 activity – biochemical, luminescence, ADME assay, primary screen; CYP2C9 Supersomes, luciferin-H conversion; inhibition, % at 5 µM; 20% of 96,000 active; AID 777, 2007;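 active = blocking of liver enzyme CYP2C9 beyond about 50% at 5 µM, limit read from the data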
Cav32 inh = Cav3.2 calcium influx blockers – cell-based, Fluo-4 calcium fluorescence, FDSS, MLSMR library, primary screen. Cav3.2-expressing cells; active compounds read low. B-score at 10 µM. Voltage-dependent T-type calcium channel subunit alpha-1H (Homo sapiens), O95180. 4% of 100,000 active;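 active = single-dose well whose peak fluorescence ratio is a statistical outlier from its plate by either plate-standardised score or position-corrected B-score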
An asterisk follows results filed as active; nt = no result given. Shown are actives, neighbours in structure and some others; about 27% of the full set was active somewhere.

SMILES	CYP2C19 activ	CYP2C9 activ	CYP2C19 inhib	CYP2C9 inh	Cav32 inh
CC(=O)NCCc1cc2ccc(C)cc2[nH]c1=O	1	1	-2	2	nt
COc1ccccc1NC(=O)CN(c1ccc(C23CC4CC(CC(C4)C2)C3)cc1)S(C)(=O)=O	1	0.4	3	64*	-2.1
O=c1c(F)cn(C2CCCO2)c(=O)n1Cc1c(Cl)cccc1Cl (stereo unspecified)	0.3	0.7	66*	33	1.4
O=S(=O)(c1ccc(Cl)cc1)n1ccc2cccnc21	nt	nt	nt	nt	0.3
CNC(=O)[C@@]1(C)C=C[C@@H](Cc2ccccc2)N1C(=O)OC	nt	nt	nt	nt	-0.1
CCOC(=O)c1ccc(NC(=O)CSc2nccn2C)cc1	0.4	0.9	60*	9	0.11
CCOc1ccc(NCC(=O)Nc2ccc(C)cc2C)cc1	0.9	0.9	11	8	-1.7
Cc1ccc(C(=O)COC(=O)CCC(=O)Nc2cccc(Cl)c2)cc1[N+](=O)[O-]	0.8	1	18	-3	nt
COc1ccc2c(c1)Sc1ccccc1N2CCN(C)C	0.4	0.7	57*	25	-0.095
N#Cc1ccccc1Cn1c(-c2cscn2)nc2ccccc21	0.5	0.8	50*	24	0.077
CCCn1c(NC(=O)c2ccccc2)nc2ccccc21	1	1.2	3	-22	-0.86
CC(C)Sc1nc(N)nc(-c2cccs2)c1C#N	0.7	0.3	29	75*	nt
O=C(COc1ccccc1Cl)NC(=S)Nc1cccc(NC(=O)c2ccccc2Cl)c1	0.7	0.3	26	67*	-0.96
CC(C)c1ccc(NC(=O)C(c2ccccc2)N2CCN(C(=O)c3ccco3)CC2)cc1 (stereo unspecified)	1	0.6	4	40	-2.7
N#Cc1nc(-c2ccco2)oc1NCc1ccco1	0.8	0.6	16	44	0.44
CCOC(=O)c1cnc(-n2nc(C)cc2C)nc1NC(C)c1ccccc1 (stereo unspecified)	nt	nt	nt	nt	-8.8*
CC(=O)Nc1ccc(NC(=O)CNS(=O)(=O)c2ccc(C)cc2)cc1	0.6	0.7	42	28	0.6
COC(=O)CNS(=O)(=O)c1ccc(C)cc1	1	1.1	5	-7	-0.087
Cc1ccc(C(=O)COC(=O)CNC(=O)COc2ccccc2C)cc1C	0.9	2.4*	12	-144	-1.2
COC(=O)C(C(=O)Nc1ccc(OC)cc1)C1CCCCCC1 (stereo unspecified)	0.1	0.3	92*	69*	-0.66
O=C(O)CCc1c(C(=O)O)[nH]c2ccccc12	0.9	0.5	6	54*	0.054
CCOC(=O)C1CCN(c2c(NCCN3CCN(c4ccccc4)CC3)c(=O)c2=O)CC1	1	1	-1	-4	0.56
CCCn1c2ccccc2c2nnc(SCC(=O)OCC)nc21	0.3	0.8	66*	24	-1.9
O=C(OCn1nnc2ccccc2c1=O)c1cn(-c2ccccc2)nc1-c1cccnc1	0.9	0.7	11	35	nt
Clc1ccc(-c2nnnn2-c2ccc(Cl)c(Cl)c2)cc1Cl	0	0.5	96*	53*	-1.6
SMILES	CYP2C19 activ	CYP2C9 activ	CYP2C19 inhib	CYP2C9 inh	Cav32 inh
Cc1c(C(=O)Nn2cnnc2)oc2ccccc12	0.3	0.8	74*	16	-0.54
CCn1cnc2sc(C)c(C)c2c1=O	0.9	0.9	12	12	0.78
CC(NS(=O)(=O)c1ccccc1)C(c1cccs1)N1CCN(C)CC1 (stereo unspecified)	0.4	1	63*	3	0.88
COc1ccc(OCCSc2nnc3sc4ccccc4n23)cc1	0.5	1	47	0	-0.27
Cc1ccnc(N2CCC(C(=O)NNC(=O)c3ccccc3C)CC2)n1	0.8	0.8	18	18	0.89
Cc1noc(C)c1CSc1nnc(-c2cc(Cl)ccc2Cl)n1N	0.7	0.8	32	25	nt
Cc1cnc(C(=O)Nc2ccccc2-c2nnn(CC(=O)NC3CCCC3)n2)cn1	1.1	0.8	-13	25	-0.51
O=C(NN1CCOCC1)c1cc(-c2cccc(Cl)c2)nc2ccccc12	0.9	0.9	13	7	-0.03
CC(=O)N(/N=C1\Sc2ccccc2C1=O)c1ccccc1C	0.6	0.7	39	30	0.79
COc1ccc(S(=O)(=O)N2CCCC(C(=O)NCc3ccccn3)C2)cc1 (stereo unspecified)	0.9	2.4*	15	-138	-0.51
CC(=O)COc1ccc2c3c(c(=O)oc2c1)CCCC3	0.4	0.6	64*	42	0.38
CCN(CCO)C(=O)C12CCC(C)(C(=O)C1)C2(C)C (stereo unspecified)	1.1	1.2	-10	-22	-1.8
Cc1ccccc1C(=O)N1CCc2ccccc2C1	nt	0.8	nt	16	-0.07
Cc1ccc(-c2cc([C@H]3[C@H]4C=CC[C@@H](C)[C@@H]4C(=O)N3Cc3ccccc3)ccc2F)cc1	nt	nt	nt	nt	-0.69
COc1ccc(NC(=O)c2cc(C(C)C)on2)cc1OC	1	1.1	5	-11	-0.077
Cc1cccc(C(=O)N(C)c2nnc(-c3ccncc3)s2)c1	nt	nt	nt	nt	1.2
CC(CC(=O)Nc1ccc(Cl)c([N+](=O)[O-])c1)c1ccccc1 (stereo unspecified)	0.2	0.3	76*	74*	-8.7*
COc1ccc(OC)c(C(c2nnnn2C2CCCC2)N2CCN(c3ccc(F)cc3)CC2)c1 (stereo unspecified)	0.2	0.4	81*	63*	-9.4*
Cc1cc(C(=O)CSc2nc(N)cc(N)n2)c(C)n1CCc1ccc(F)cc1	0.2	0.5	76*	53*	-3.6
Cc1cc2c(c(=O)n1Cc1cccnc1)C(c1cccs1)C(C#N)=C(N)O2 (stereo unspecified)	0.8	0.7	16	31	1.2
CS(=O)(=O)N1CCN(C(=O)c2ccccc2)C1	0.9	1.2	8	-16	-1.9
Cc1nn(Cc2ccc(C(=O)Nc3nccs3)cc2)c(C)c1Cl	1	0.9	1	8	nt
COCC(C)n1c(SCC(=O)NC(=O)Nc2ccc3c(c2)OCCO3)nc2ccccc2c1=O (stereo unspecified)	0.5	0.2	52*	78*	-2.2
CCOC(=O)c1ccc(NC(=O)Nc2ccc(F)cc2)cc1	0.8	0.3	22	66*	-0.083
O=C(CCCc1ccccc1)N1CCc2ccccc21	0.2	0.4	78*	59*	-1.8
CN1C(=S)SC(/[N+]([O-])=C\c2ccco2)C1(C)C (stereo unspecified)	1	1.1	0	-9	0.44
c1ccc2c(COn3nnc4ccccc43)cccc2c1	0	0.3	96*	70*	-2.9
O=C(c1noc2c1CCCCC2)N1CCOCC1	0.8	0.4	17	58*	1.7
